# Source: the supplement of paper PMC10849652
# The full data set covers some 7,900 targets. This sample favours those with a hit. About 0.6% of all pairs of compound and target were hits. A number with no mark means an inactive call.
# Key:
# Assay in all cases: log2 fold change, soluble protein after heating vs DMSO (PISA); higher = thermal stabilisation; K562 cells, 10 uM, 30 min; active = over 0.2 and 3.5 SD of the protein, either way, in both replicates (recomputed)
# [1] = compound: COC1=CC=C(C=C1)CN2C=CC3=C2C=C(C=C3)C(=O)NO
# Summary of the method: (§1)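 K562 cells at 2×10^6 cells/mL were exposed to 10 μM compound for 30 min, then aliquots were heated for 3 min across 48°C-58°C, pooled, and extracted in PBS containing 0.5% NP-40 at 4°C. The supernatant after 21,000xg for 90 min was taken as soluble protein and measured by TMTpro 16plex LC-MS/MS with channel sums equalised. Thermal stability is reported relative to control samples, with values from duplicates. Fold changes are given on a log2 scale.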
# filanesib = compound: CON(C)C(=O)N1N=C(c2cc(F)ccc2F)S[C@@]1(CCCN)c1ccccc1 [filanesib]
# Summary of the method: as §1
# zotarolimus = compound: CO[C@H]1C[C@@H]2CC[C@@H](C)[C@@](O)(O2)C(=O)C(=O)N2CCCC[C@H]2C(=O)O[C@H]([C@H](C)C[C@@H]2CC[C@H](n3cnnn3)[C@H](OC)C2)CC(=O)[C@H](C)/C=C(\C)[C@@H](O)[C@@H](OC)C(=O)[C@H](C)C[C@H](C)/C=C/C=C/C=C/1C [zotarolimus]
# Summary of the method: as §1
# idasanutlin = compound: COc1cc(C(=O)O)ccc1NC(=O)[C@@H]1N[C@@H](CC(C)(C)C)[C@](C#N)(c2ccc(Cl)cc2F)[C@H]1c1cccc(Cl)c1F [idasanutlin]
# Summary of the method: as §1
# alisertib = compound: COc1cc(Nc2ncc3c(n2)-c2ccc(Cl)cc2C(c2c(F)cccc2OC)=NC3)ccc1C(=O)O [alisertib]
# Summary of the method: as §1
# [2] = compound: COc1cc2nc(-c3cc(F)ccc3O)nc(N[C@@H]3CNC[C@H]3C(C)(C)O)c2cc1OC
# Summary of the method: as §1
# gefitinib = compound: COc1cc2ncnc(Nc3ccc(F)c(Cl)c3)c2cc1OCCCN1CCOCC1 [gefitinib]
# Summary of the method: as §1
# [3] = compound: COc1cccc2cc(-c3nc([C@H]4CC[C@H](C(=O)O)CC4)n4ncnc(N)c34)[nH]c12
# Summary of the method: as §1
# lapatinib = compound: CS(=O)(=O)CCNCc1ccc(-c2ccc3ncnc(Nc4ccc(OCc5cccc(F)c5)c(Cl)c4)c3c2)o1 [lapatinib]
# Summary of the method: as §1
# pictilisib = compound: CS(=O)(=O)N1CCN(Cc2cc3nc(-c4cccc5[nH]ncc45)nc(N4CCOCC4)c3s2)CC1 [pictilisib]
# Summary of the method: as §1
# UniProt Q13163, sequence (Q13163 whole entry, looked up): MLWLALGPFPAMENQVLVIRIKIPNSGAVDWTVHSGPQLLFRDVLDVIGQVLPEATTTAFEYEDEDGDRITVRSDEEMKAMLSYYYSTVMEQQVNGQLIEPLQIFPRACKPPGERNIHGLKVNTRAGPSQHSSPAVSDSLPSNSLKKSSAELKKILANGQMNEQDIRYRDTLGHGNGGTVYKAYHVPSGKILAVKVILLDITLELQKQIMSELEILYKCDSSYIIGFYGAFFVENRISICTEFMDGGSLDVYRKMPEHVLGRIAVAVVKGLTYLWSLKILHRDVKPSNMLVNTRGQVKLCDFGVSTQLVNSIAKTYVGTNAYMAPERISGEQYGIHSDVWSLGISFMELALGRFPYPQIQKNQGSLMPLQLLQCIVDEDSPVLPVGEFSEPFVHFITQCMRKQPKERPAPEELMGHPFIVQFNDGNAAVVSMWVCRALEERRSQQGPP
# UniProt Q7L2J0, sequence (Q7L2J0 whole entry, looked up): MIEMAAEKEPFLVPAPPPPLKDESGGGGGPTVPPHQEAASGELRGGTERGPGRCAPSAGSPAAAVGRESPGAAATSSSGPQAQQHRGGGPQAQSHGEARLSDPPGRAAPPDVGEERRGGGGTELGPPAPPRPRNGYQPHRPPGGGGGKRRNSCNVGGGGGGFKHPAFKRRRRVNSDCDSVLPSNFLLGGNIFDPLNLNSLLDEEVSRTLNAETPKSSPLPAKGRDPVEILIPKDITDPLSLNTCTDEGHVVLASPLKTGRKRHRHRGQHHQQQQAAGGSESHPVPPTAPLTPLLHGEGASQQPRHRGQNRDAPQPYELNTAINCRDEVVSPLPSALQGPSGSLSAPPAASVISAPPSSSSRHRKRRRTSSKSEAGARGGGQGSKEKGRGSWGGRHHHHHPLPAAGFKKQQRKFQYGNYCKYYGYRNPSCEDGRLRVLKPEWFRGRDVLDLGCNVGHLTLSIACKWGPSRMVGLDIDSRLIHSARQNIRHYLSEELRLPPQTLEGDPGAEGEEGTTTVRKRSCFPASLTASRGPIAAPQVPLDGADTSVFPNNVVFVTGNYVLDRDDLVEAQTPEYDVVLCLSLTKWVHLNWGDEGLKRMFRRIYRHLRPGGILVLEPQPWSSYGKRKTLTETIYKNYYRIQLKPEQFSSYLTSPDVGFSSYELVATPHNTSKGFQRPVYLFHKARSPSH
# UniProt Q9NVC6, sequence (Q9NVC6 whole entry, looked up): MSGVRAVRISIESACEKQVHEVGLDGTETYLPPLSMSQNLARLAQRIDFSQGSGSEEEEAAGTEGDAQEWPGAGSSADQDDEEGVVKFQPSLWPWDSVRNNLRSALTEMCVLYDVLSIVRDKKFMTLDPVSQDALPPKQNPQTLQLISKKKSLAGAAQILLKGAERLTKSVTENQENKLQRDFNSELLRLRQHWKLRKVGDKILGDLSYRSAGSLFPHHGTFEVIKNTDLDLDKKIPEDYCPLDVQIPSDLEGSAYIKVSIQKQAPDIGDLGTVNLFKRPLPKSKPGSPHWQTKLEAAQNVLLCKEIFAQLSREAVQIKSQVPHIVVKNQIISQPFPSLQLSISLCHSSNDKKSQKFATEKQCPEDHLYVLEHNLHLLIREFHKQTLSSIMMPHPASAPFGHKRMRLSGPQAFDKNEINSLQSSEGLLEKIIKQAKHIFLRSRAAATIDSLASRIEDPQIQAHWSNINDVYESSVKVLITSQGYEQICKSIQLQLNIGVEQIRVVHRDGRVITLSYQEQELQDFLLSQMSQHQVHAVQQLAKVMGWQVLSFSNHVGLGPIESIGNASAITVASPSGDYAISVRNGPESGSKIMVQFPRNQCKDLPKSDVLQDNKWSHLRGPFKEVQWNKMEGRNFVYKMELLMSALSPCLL
# UniProt Q8WVP7, sequence (Q8WVP7 whole entry, looked up): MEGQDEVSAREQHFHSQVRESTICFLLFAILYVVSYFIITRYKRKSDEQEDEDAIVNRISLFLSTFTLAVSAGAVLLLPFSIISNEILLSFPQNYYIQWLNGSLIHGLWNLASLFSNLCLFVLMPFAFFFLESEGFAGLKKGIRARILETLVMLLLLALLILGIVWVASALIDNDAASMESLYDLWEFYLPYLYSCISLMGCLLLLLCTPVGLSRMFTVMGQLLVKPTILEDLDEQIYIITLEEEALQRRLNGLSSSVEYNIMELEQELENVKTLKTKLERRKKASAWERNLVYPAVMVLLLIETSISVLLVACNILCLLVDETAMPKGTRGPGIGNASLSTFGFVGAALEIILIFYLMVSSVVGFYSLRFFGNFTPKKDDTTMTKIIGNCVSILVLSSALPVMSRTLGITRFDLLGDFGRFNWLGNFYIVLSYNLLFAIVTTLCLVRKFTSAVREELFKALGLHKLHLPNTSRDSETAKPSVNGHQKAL
# UniProt O15066, sequence (O15066 whole entry, looked up): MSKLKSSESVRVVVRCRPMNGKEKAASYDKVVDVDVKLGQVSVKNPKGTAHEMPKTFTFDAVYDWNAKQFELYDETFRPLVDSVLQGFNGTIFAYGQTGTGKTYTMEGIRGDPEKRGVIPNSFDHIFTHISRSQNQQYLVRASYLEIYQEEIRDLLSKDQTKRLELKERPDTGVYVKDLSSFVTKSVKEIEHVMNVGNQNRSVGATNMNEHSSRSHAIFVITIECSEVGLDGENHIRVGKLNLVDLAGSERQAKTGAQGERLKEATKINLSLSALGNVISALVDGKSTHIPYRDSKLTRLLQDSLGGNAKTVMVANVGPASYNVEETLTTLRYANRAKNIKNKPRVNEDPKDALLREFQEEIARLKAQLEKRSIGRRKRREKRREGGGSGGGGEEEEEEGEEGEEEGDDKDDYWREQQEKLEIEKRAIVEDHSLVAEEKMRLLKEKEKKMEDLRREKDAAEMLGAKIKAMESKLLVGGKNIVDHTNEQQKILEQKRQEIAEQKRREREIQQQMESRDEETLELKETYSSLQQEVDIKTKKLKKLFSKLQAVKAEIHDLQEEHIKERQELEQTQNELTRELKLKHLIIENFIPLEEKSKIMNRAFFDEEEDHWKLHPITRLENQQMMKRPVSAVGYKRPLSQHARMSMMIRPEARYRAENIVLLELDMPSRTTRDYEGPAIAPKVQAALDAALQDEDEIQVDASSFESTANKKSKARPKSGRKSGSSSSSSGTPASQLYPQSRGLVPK
# UniProt Q96P70, sequence (Q96P70 whole entry, looked up): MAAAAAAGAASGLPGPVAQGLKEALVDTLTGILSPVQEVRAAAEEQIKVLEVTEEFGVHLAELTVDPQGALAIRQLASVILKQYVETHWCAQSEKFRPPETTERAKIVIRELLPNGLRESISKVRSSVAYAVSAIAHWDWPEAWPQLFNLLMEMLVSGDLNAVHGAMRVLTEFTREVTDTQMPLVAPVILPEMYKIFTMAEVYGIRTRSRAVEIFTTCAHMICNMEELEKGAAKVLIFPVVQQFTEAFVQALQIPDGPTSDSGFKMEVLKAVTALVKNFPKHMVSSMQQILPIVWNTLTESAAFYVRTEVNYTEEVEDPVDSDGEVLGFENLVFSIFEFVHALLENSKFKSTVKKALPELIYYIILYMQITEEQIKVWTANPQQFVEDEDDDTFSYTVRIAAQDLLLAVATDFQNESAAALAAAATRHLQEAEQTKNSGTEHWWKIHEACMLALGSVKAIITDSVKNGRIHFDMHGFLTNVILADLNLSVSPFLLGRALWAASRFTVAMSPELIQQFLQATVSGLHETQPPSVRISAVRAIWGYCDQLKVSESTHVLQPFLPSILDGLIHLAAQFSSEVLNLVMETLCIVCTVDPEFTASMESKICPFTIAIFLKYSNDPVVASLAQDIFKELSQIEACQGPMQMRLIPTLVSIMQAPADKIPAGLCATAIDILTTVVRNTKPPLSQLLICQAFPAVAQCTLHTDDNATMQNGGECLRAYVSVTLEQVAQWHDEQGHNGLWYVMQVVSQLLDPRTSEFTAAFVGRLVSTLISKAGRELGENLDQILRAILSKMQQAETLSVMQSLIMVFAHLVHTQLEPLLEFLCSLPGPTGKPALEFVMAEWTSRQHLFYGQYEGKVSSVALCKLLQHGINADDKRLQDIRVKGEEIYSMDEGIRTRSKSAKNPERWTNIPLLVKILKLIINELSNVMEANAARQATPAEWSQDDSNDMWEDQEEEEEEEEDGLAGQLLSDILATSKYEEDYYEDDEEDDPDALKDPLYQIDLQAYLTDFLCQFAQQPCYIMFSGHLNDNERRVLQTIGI
# UniProt Q14680, sequence (Q14680 whole entry, looked up): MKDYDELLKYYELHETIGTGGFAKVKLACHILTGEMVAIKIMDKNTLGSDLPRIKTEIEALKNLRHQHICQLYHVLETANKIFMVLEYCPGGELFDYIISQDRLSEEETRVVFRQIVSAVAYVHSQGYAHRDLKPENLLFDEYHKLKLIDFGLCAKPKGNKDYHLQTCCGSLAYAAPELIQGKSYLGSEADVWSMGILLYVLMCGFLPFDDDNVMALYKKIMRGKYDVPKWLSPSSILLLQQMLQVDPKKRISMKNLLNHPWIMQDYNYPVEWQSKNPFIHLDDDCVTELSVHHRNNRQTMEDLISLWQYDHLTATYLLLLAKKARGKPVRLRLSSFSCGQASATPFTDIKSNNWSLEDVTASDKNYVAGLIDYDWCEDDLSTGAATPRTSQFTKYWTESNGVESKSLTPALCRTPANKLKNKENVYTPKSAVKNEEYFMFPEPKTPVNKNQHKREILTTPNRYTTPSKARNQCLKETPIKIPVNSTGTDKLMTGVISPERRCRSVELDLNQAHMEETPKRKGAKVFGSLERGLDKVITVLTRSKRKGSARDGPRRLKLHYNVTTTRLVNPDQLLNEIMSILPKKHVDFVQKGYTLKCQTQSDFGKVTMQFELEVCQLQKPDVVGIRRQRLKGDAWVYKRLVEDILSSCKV
# UniProt A4D2B0, sequence (A4D2B0 whole entry, looked up): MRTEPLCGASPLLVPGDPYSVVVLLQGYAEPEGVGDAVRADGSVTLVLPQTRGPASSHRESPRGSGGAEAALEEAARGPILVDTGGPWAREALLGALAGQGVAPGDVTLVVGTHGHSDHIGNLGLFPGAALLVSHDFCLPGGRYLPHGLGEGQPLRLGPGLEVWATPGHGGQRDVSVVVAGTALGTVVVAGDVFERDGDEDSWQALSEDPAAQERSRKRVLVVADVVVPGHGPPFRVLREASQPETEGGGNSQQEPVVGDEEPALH
Target,log2 fold change [1],log2 fold change (filanesib),log2 fold change (zotarolimus),log2 fold change (idasanutlin),log2 fold change (alisertib),log2 fold change [2],log2 fold change (gefitinib),log2 fold change [3],log2 fold change (lapatinib),log2 fold change (pictilisib)
MAGEC2 (UniProt Q9UBF1),0.018,-0.032,0.039,-0.045,-0.044,0.015,-0.018,-0.005,-0.004,0.058
KIF13A (UniProt Q9H1H9),0.003,0.01,-0.057,-0.022,-0.022,0.037,0.194,0.139,-0.012,-0.097
IPO9 (UniProt Q96P70),0.014,-0.005,0.052,-0.089,-0.016,-0.054,0.088,0.065,0.011,0.031
KHDRBS1 (UniProt Q07666),0.06,0.041,-0.012,0.002,0.014,0.129,0.026,0.008,-0.072,-0.072
MEPCE (UniProt Q7L2J0),-0.706 (active),0.042,0.042,0.036,-0.093,-0.167,0.078,0.013,0.102,-0.013
INPP5B (UniProt P32019),0,-0.015,0.002,-0.003,0.03,0.052,-0.008,-0.043,0.006,0.04
MAP1LC3B2 (UniProt A6NCE7),-0.026,-0.062,0.011,-0.022,-0.004,-0.032,-0.003,-0.035,-0.011,-0.004
MDC1 (UniProt Q14676),-0.055,0.223,0.005,0.283,-0.028,-0.01,0.032,-0.045,0.077,0.08
LRFN1 (UniProt Q9P244),-0.054,0.151,0.031,,,0.025,,,-0.048,
MED22 (UniProt Q15528),-0.03,-0.008,0.047,-0.023,0.019,,0.017,-0.171,,
MDN1 (UniProt Q9NU22),0.066,-0.095,-0.002,-0.058,-0.056,-0.031,-0.003,0.022,-0.005,0.001
MBLAC1 (UniProt A4D2B0),0.11,,0.008,0.056,-0.161,-0.064,,0.086,0.01,0.043
IWS1 (UniProt Q96ST2),0.007,-0.013,-0.006,-0.105,-0.068,0.124,-0.055,0.055,-0.077,-0.011
MAP3K20 isoform 2 (UniProt Q9NYL2),0.044,0.068,,0.407,,0.036,-0.003,-0.242,-0.121,
ILF3 (UniProt Q12906),0.033,0.156,,,-0.203,,-0.13,0.045,,
MAP3K20 (UniProt Q9NYL2),0.04,0.075,0.033,0.064,,0.048,-0.042,-0.059,0,-0.02
MED17 (UniProt Q9NVC6),0.004,0.019,-0.052,0.166,-0.08,0.044,0.016,-0.018,-0.063,0.089

Target,log2 fold change [1],log2 fold change (filanesib),log2 fold change (zotarolimus),log2 fold change (idasanutlin),log2 fold change (alisertib),log2 fold change [2],log2 fold change (gefitinib),log2 fold change [3],log2 fold change (lapatinib),log2 fold change (pictilisib)
JAK3 (UniProt P52333),-0.216,-0.019,0.018,,0.052,-0.083,-0.047,-0.02,0.01,-0.056
MAN2B2 (UniProt Q9Y2E5),-0.077,-0.027,,-0.012,0.022,-0.038,0.044,0.075,-0.026,
MELK (UniProt Q14680),0.072,-0.116,-0.019,0.061,,-3.59 (active),0.253,,-0.006,-0.079
KCNK5 (UniProt O95279),0.059,-0.117,-0.044,,-0.408,-0.541,,0.193,-0.227,-0.007
LMNB1 (UniProt P20700),-0.034,0.131,0.053,0.14,-0.075,-0.09,-0.002,0.064,0.087,0.005
MARK2 (UniProt E9PC69),-0.028,0.128,0.122,0.106,,-0.765 (active),-0.025,,0.085,
IGFBP3 isoform 2 (UniProt P17936),0.176,-0.272,-1.02 (active),0.535,,-0.103,,,0.085,-0.085
MED7 (UniProt O43513),-0.021,-0.01,0.07,-0.159,,-0.049,-0.022,,-0.116,
MAGOHB (UniProt Q96A72),-0.012,0.018,0.054,-0.027,0.011,0.144,0,0.024,-0.018,0.005
LMBR1 isoform 3 (UniProt Q8WVP7),-0.165,-0.267,-0.033,0.156,0.016,-0.218,,0.029,-0.043,0.043
MAP4K2 (UniProt Q12851),0.02,-0.143,-0.083,,,0.426,0.034,,-0.011,
LBR (UniProt Q14739),-0.075,-0.065,-0.008,-0.196,-0.019,0.079,0.034,0,-0.081,-0.191
MAP2K5 (UniProt Q13163),0.206,,0.003,-0.117,,,,,,
KIF3B (UniProt O15066),-0.071,0.04,0.027,-0.252,-0.071,0.164,,0.04,0.035,-0.161
LYN isoform 2 (UniProt P07948),-0.2,-0.212,-0.054,-0.027,,0.074,0.069,,-0.046,
MGST1 (UniProt P10620),0.039,-0.019,0.006,-0.06,0.013,0.152,-0.036,-0.043,-0.009,0.112
